Results reported in PubChem BioAssay.
Calls of active or inactive are those of the source. Unless noted, the rule behind the calls is not given here.

Columns and labels:
[1] = HepG2 liver cancer cell viability effects, profiling panel, resazurin fluorescence, 24 h, PK04 Diversity Set (AID 1172); conditions: higher = more signal
[2] = basal S. cerevisiae growth modulation, no modifier, primary screen, OD600, strain BY4716, 24 h, basal condition (AID 1173); conditions: OD600, 24 h, higher = more signal, called active from +8 up or from −8 down
[3] = MM1S myeloma cell viability, profiling panel, resazurin fluorescence, basal, 24 h, PK04 Diversity Set (AID 1174); conditions: higher = more signal, called active from +8 up or from −8 down;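 note: MM1S multiple myeloma cell line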
[4] = molecular target: Dihydroorotate dehydrogenase (quinone), mitochondrial (Plasmodium falciparum (isolate 3D7)) (UniProt Q08210); assay: PfDHODH enzyme inhibitors, primary screen, biochemical, C-terminal His tag, absorbance 600 nm (AID 1175); conditions: DCIP absorbance 600 nm, higher = more signal, called active from +8 up or from −8 down;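 note: recombinant parasite enzyme with a five histidine tag at its C terminus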
Chain of Dihydroorotate dehydrogenase (quinone), mitochondrial (Plasmodium falciparum (isolate 3D7)) (Q08210 whole entry, looked up): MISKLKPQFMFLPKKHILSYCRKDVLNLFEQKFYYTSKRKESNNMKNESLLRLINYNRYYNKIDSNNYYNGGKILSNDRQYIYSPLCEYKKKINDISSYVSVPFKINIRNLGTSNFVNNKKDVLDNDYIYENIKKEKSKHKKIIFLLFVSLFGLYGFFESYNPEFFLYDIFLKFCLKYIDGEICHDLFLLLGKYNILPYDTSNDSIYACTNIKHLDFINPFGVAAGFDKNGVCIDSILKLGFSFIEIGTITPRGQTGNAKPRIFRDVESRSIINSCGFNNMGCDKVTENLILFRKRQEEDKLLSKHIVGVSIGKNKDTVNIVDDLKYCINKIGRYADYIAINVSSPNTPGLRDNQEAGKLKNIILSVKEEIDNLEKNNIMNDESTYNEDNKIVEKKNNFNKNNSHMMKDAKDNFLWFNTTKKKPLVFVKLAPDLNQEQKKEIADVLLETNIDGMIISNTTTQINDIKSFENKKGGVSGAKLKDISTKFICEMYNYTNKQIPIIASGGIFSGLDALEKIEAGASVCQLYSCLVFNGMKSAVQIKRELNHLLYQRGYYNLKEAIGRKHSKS

[5] = P. aeruginosa biofilm formation inhibitors, primary screen, strain PAO1, LB-PBS medium, absorbance 600 nm (AID 1176); conditions: P. aeruginosa PAO1 growth/biofilm, A600, 12 h; higher = more signal
[6] = S. cerevisiae RM11-1a growth modifiers, primary screen, strain RM11-1a, OD600, basal, 24 h (AID 1177); conditions: OD600, 24 h, higher = more signal, called active from +8 up or from −8 down;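 note: cultures grown under basal conditions with no added stressor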
[7] = E. coli acrAB mutant growth effects, primary screen, E. coli filamentation inducers, strain DRC39, OD650, 24 h (AID 1178); conditions: higher = more signal, called active from +8 up or from −8 down;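 note: growth measured as culture turbidity by optical density at 650 nm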
[8] = E. coli acrAB mutant growth effects, primary screen, E. coli filamentation inducers, strain DRC39, OD650, 48 h (AID 1179);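 note: screen aims at cell division blockers that make cells filament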; conditions: E. coli DRC39 delta-acrAB growth, higher = more signal, called active from +8 up or from −8 down
[9] = RPMI8226 myeloma cell viability, profiling panel, resazurin fluorescence, basal, 24 h, PK04 Diversity Set (AID 1180); conditions: higher = more signal;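 note: RPMI8826 multiple myeloma cell line at 5000 cells per well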
[10] = molecular target: E3 ubiquitin-protein ligase XIAP (Homo sapiens) (UniProt P98170); assay: XIAP binders, primary screen, biophysical, small-molecule microarray, fluorescence 635 nm (AID 1181); conditions: small-molecule microarray binding, higher = more signal;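 note: score merges 667 nm emission and signal to noise over triplicate slides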
Chain of E3 ubiquitin-protein ligase XIAP (Homo sapiens) (P98170 whole entry, looked up): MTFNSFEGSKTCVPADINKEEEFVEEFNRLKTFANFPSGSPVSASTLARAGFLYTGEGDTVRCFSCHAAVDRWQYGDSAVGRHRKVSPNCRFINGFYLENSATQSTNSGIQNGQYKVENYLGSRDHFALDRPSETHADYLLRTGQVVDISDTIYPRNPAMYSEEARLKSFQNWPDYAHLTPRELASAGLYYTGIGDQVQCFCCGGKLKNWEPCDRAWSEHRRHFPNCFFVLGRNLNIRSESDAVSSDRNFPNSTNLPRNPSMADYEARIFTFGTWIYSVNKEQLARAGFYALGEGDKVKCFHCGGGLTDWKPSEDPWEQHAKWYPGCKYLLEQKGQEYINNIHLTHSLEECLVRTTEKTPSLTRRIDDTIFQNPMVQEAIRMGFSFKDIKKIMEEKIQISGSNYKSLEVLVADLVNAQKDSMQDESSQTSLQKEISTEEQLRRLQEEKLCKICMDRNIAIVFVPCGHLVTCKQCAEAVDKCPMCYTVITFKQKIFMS

[11] = system: XIP peptide (Xip251-270) binding; assay: small-molecule binders of XIP peptide, primary screen, biochemical, small-molecule microarray, fluorescence 635/667 nm, 0.1 µg/mL protein (AID 1182); conditions: fluorescent protein binding, 635 nm, higher = more signal, called active from +8 up or from −8 down
XIP peptide (Xip251-270) = assay: small-molecule binders of XIP peptide, primary screen, biochemical, small-molecule microarray, fluorescence 635/667 nm, 0.5 µg/mL protein (AID 1183); conditions: small-molecule microarray binding, fluorescence 635 nm; higher = more signal
[12] = Plasmodium falciparum growth inhibition, primary screen, strain 3D7, DAPI fluorescence, 100 nL (AID 1184);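 note: parasites grown inside human red blood cells in medium with human serum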; conditions: P. falciparum 3D7 growth, 3 d, higher = more signal
[13] = molecular target: Homeobox protein Hox-A13 (Mus musculus) (UniProt Q62424); assay: inhibitors of HoxA13-DNA binding, primary screen, biochemical, fluorescence polarization, labeled oligonucleotide (AID 1185); conditions: 15 min, higher = more signal, called active from +8 up or from −8 down
Chain of Homeobox protein Hox-A13 (Mus musculus) (Q62424 whole entry, looked up): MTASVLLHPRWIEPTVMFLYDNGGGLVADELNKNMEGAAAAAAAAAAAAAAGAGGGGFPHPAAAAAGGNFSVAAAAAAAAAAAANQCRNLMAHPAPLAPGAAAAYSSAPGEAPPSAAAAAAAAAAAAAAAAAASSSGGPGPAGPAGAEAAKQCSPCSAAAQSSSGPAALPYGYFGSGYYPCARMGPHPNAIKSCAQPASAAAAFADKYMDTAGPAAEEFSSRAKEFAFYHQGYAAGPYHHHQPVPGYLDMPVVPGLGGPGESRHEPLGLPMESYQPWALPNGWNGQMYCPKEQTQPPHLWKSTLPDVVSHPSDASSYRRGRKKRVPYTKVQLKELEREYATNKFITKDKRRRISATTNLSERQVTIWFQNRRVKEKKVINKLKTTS

[14] = inhibitors of hydroxyurea-induced Chk1 phosphorylation, primary screen, imaging, HeLa, phospho-Chk1 antibody, percent positive cells (AID 1186); conditions: hydroxyurea-induced phospho-Chk1 immunofluorescence imaging, higher = more signal
[15] = inhibitors of hydroxyurea-induced Chk1 phosphorylation, primary screen, imaging, HeLa, phospho-Chk1 nuclear intensity (AID 1187); conditions: hydroxyurea-induced phospho-Chk1 immunofluorescence imaging, higher = more signal

Compound | z-score [1] | z-score [2] | z-score [3] | composite z-score [4] | z-score [5] | z-score [6] | z-score [7] | z-score [8] | z-score [9] | composite z-score [10] | composite z-score [11] | composite z-score (XIP peptide (Xip251-270)) | z-score [12] | z-score [13] | z-score [14] | z-score [15]
C=CCN1C(=O)[C@@]2(CCS(=O)(=O)c3ccccc3)N=C(c3ccc(OCCCO)cc3)O[C@H]2c2ccccc21 | -0.436 | 0.698 (inactive) | -0.427 (inactive) | -0.218 (inactive) | 0.563 (inactive) | 1.45 (inactive) | -0.0209 (inactive) | 0.242 (inactive) | -2.12 | -0.0421 | 0.404 (inactive) | 0.713 | -2.05 | -2.47 (inactive) | -0.477 (inactive) | -0.37 (inactive)
COc1ccc([Si](C)(C)[C@H]2[C@H](CCO)O[C@@]3(C(=O)N(Cc4cccc(N5C(=O)COc6ccccc65)c4)c4ccccc43)[C@@H]2C)cc1 | -2.46 | 0.422 (inactive) | -3.44 (inactive) | 0.858 (inactive) | 2.44 (inactive) | 4.14 (inactive) | 2.23 (inactive) | 1.92 (inactive) | -4.91 | -0.132 | 0.595 (inactive) | 0.649 | -2.8 | -1.2 (inactive) | -0.327 (inactive) | 0.208 (inactive)
COCCCNC(=O)[C@@]1(Sc2ccc(C)cc2)CC(=O)N(C2CCCCC2)[C@@H]1c1ccc(CO)cc1 | -0.0171 | -0.0904 (inactive) | 0.0246 (inactive) | -0.0365 (inactive) | -0.438 (inactive) | 0.0315 (inactive) | 0.235 (inactive) | -0.195 (inactive) | -0.577 | -0.191 | -0.0795 (inactive) | 0.421 | -0.715 | -3.21 (inactive) | 0.317 (inactive) | 0.592 (inactive)
CCCNC(=O)[C@@]1(c2ccc([N+](=O)[O-])cc2)CC(=O)N(C2CCCCC2)[C@@H]1c1ccc(CO)cc1 | -0.347 | 0.262 (inactive) | 0.411 (inactive) | 0.666 (inactive) | 0.304 (inactive) | 1.83 (inactive) | 0.117 (inactive) | -0.194 (inactive) | 0.543 | -0.173 | 2.45 (inactive) | 0.73 | -0.47 | -3.27 (inactive) | 0.0926 (inactive) | 0.213 (inactive)
Cc1ccc(S[C@]2(C(=O)NCC(F)(F)F)CC(=O)N(Cc3ccccc3)[C@@H]2c2ccc(CO)cc2I)cc1 | 0.448 | -3.93 (inactive) | -3.15 (inactive) | 0.343 (inactive) | 0.848 (inactive) | -1.55 (inactive) | 0.531 (inactive) | 0.562 (inactive) | -2.27 | 0.0338 | -0.0862 (inactive) | 0.442 | 0.15 | -3.68 (inactive) | 0.475 (inactive) | 0.554 (inactive)
COc1cc2c(cc1OC)CN(C(=O)[C@@H]1[C@H]3C(=O)O[C@H](c4ccccc4)[C@H](c4ccccc4)N3[C@H](c3ccc(OCCO)cc3)[C@@]13C(=O)Nc1ccc(C#CC4(O)CCCCCC4)cc13)CC2 | 0.61 | -0.257 (inactive) | 0.341 (inactive) | -1.3 (inactive) | 4.2 (inactive) | 2.82 (inactive) | 0.312 (inactive) | 0.854 (inactive) | -0.221 | -0.0382 | 0.784 (inactive) | 0.684 | -2.06 | 3.75 (inactive) | -0.124 (inactive) | 0.041 (inactive)
O=C(NCc1ccccc1)[C@@H]1c2ccccc2C(=O)N(Cc2ccccc2C(F)(F)F)[C@H]1c1ccc(CO)cc1 | -0.431 | 0.036 (inactive) | -0.433 (inactive) | 0.154 (inactive) | 1.19 (inactive) | 0.0858 (inactive) | 0.232 (inactive) | 0.56 (inactive) | -0.137 | -0.107 | 0.55 (inactive) | 0.545 | 0.0452 | -3.17 (inactive) | -0.496 (inactive) | -0.841 (inactive)
C=CCNC(=O)[C@@H]1[C@H]2C(=O)O[C@H](c3ccccc3)[C@H](c3ccccc3)N2[C@H](c2ccc(O)cc2)[C@@]12C(=O)N(C(=O)OCCOC)c1ccc(C#CC3(O)CCCCCC3)cc12 | 0.919 | 0.444 (inactive) | -0.689 (inactive) | 0.263 (inactive) | -0.123 (inactive) | 0.3 (inactive) | 0.891 (inactive) | 0.957 (inactive) | 0.196 | -0.391 | 0.0275 (inactive) | 0.557 | 0.359 | 0.16 (inactive) | -0.209 (inactive) | -0.468 (inactive)
CN1C(=O)C2C=CC(C(O)C#Cc3ccccc3)N(Nc3ccccc3)C2C1=O (stereo not drawn) | -0.264 | -1.36 (inactive) | -1.06 (inactive) | 0.164 (inactive) | -0.103 (inactive) | 1.39 (inactive) | -0.0835 (inactive) | -1.05 (inactive) | -0.633 | 0.394 | 0.783 (inactive) | 0.794 | -0.351 | -4.25 (inactive) | -0.0435 (inactive) | 0.113 (inactive)
CCC(CC)C(O)C1C=CC2C(=O)N(c3ccccc3)C(=O)C2N1Nc1ccc(C(C)C)cc1 (stereo not drawn) | -1.35 | -0.129 (inactive) | -0.636 (inactive) | 0.851 (inactive) | 0.89 (inactive) | 1.27 (inactive) | -0.171 (inactive) | -0.297 (inactive) | -0.0095 | 0.159 | 0.0969 (inactive) | 0.586 | -0.615 | -3.2 (inactive) | -0.681 (inactive) | -0.765 (inactive)
CC(C)C[C@@H]1NC(=O)[C@@H]2C[C@H](C(=O)NCCCCN(C)C)[C@H](c3cccc(OCCO)c3)N2C1=O | 0.0064 | -0.453 (inactive) | 0.303 (inactive) | -1.21 (inactive) | 0.655 (inactive) | -0.121 (inactive) | 0.0825 (inactive) | -0.653 (inactive) | -0.127 | -0.0749 | 0.36 (inactive) | 0.755 | -0.192 | -3.41 (inactive) | -0.232 (inactive) | -0.455 (inactive)
CC(=O)c1ccc(C(O)C2C=CC3C(=O)N(c4ccccc4)C(=O)C3N2Nc2ccc(C#N)cc2)cc1 (stereo not drawn) | -1.04 | -2.04 (inactive) | -0.848 (inactive) | -0.946 (inactive) | 0.695 (inactive) | -0.826 (inactive) | -0.821 (inactive) | -0.433 (inactive) | -1.84 | -0.396 | -0.305 (inactive) | 0.441 | 0.981 | -4.75 (inactive) | 0.293 (inactive) | -0.211 (inactive)
O=C(CS)NCCCCCCNC(=O)[C@H]1C[C@H]2C(=O)N[C@@H](Cc3ccccc3)C(=O)N2[C@H]1c1ccc(O)cc1 | 0.504 | 0.588 (inactive) | -0.619 (inactive) | -0.0269 (inactive) | 0.836 (inactive) | 0.252 (inactive) | 0.0577 (inactive) | -0.983 (inactive) | 0.158 | -0.166 | 0.398 (inactive) | 0.849 | -0.0607 | -1.23 (inactive) | -0.836 (inactive) | -0.555 (inactive)
C=CCC(OC(C)=O)[C@@H]1[C@@H](N(Cc2cc3ccccc3o2)C(=O)c2ccc(C)cc2)c2cc(OCCCO)ccc2N1C(=O)Cc1ccc(OC)cc1 (stereo partly drawn) | 0.564 | -0.859 (inactive) | 0.655 (inactive) | 0.889 (inactive) | 0.0885 (inactive) | 0.634 (inactive) | -0.506 (inactive) | -0.0196 (inactive) | 0.618 | -0.102 | -0.23 (inactive) | 0.0544 | -0.901 | -2.07 (inactive) | -0.0554 (inactive) | -0.601 (inactive)
COC1OC[C@]2(C)[C@H]3C4=C(CN2C(=O)OC(C)(C)C)[C@H](C)C(CO)C(CO)C4CC[C@@H]13 (stereo partly drawn) | -1.1 | 1.14 (inactive) | -1.25 (inactive) | -0.0528 (inactive) | 0.523 (inactive) | 1.06 (inactive) | -0.34 (inactive) | 0.154 (inactive) | -0.975 | 0.243 | 1.48 (inactive) | 0.745 | -0.892 | -4.97 (inactive) | 0.495 (inactive) | -0.0531 (inactive)
C=CC[C@]1(C(=O)NCCN2CCOCC2)N=C(c2ccc(OCCCO)cc2)O[C@H]1c1ccccc1CN=[N+]=[N-] | 0.735 | -1.01 (inactive) | 0.33 (inactive) | 0.453 (inactive) | -1.17 (inactive) | 0.724 (inactive) | 1.31 (inactive) | 0.351 (inactive) | 0.485 | -0.209 | 0.882 (inactive) | 0.887 | -2.29 | -4.74 (inactive) | -0.005 (inactive) | 0.23 (inactive)
COCCOC(=O)N1C(=O)[C@@]2(c3cc(C#CCCO)ccc31)[C@H](c1ccccc1OCCO)N1[C@H](c3ccccc3)[C@H](c3ccccc3)OC(=O)[C@H]1[C@@H]2C(=O)Nc1nc2ccccc2s1 | 1.03 | 1.13 (inactive) | -0.125 (inactive) | -0.26 (inactive) | 2.51 (inactive) | 1.79 (inactive) | -0.233 (inactive) | -0.324 (inactive) | -0.411 | -0.115 | 1.45 (inactive) | 0.823 | -1.45 | 1.85 (inactive) | 0.0686 (inactive) | 0.0927 (inactive)
COc1ccc(C#Cc2ccc3c(c2)[C@]2(C(=O)N3)[C@H](c3ccc(O)cc3)N3[C@H](c4ccccc4)[C@H](c4ccccc4)OC(=O)[C@H]3[C@@H]2C(=O)O)cc1 | 0.275 | -1.16 (inactive) | 0.504 (inactive) | -2.78 (inactive) | 1.15 (inactive) | 0.0708 (inactive) | 0.355 (inactive) | -0.341 (inactive) | 0.801 | 0.126 | -0.101 (inactive) | 0.83 | -1.23 | -5.22 (inactive) | -0.368 (inactive) | -0.664 (inactive)
